This note sets out measurements from PubChem BioAssay (NCI).

Each structure is given as a SMILES string. The panel holds about 83,000 compounds, 20% with a hit somewhere; the sample as a whole holds those more often.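 96-well plates, one dose, 48 hours. Percent growth reported; active if below 10.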 Calls of active or inactive are those of the source.

The subject of the test is CAKI-1 renal. In words: NCI-60 one-dose screen, 48 h (100 = growth as untreated, 0 = no growth, -100 = all killed). Particulars: 10 µM unless noted.
Turning to `CCCCSc1nc(Nc2ccc(C(C)=O)cc2)c(C#N)c(-c2ccc(OC)cc2)n1`, the growth was 34% (inactive).
Turning to `CCOC(=O)C1=C(N)N(c2ccccc2)C2=C(C(=O)CC(C)(C)C2)C1c1ccc([N+](=O)[O-])cc1` (centres undefined), the growth was 68.4% (inactive).
`Cc1cccc(Nc2nc3ccccc3nc2/C=C/c2ccc(F)cc2)c1`: the growth was 79.9% (inactive).
Turning to `Cn1cc(-c2cc3nc(-c4c[nH]c5ccc(Br)cc45)cc(N)n3n2)c2ccccc21`, the growth is -87.8% (active).
Take `C#CCOc1ccc(/C=N/Nc2nc(-c3cc4cc(OC)ccc4oc3=O)cs2)cc1OC`: the growth is 39.2% (inactive).
Then `CC1(C)CC[C@]2(C(=O)O)CC[C@]3(C)C(=CCC4[C@@]5(C)C[C@@H](O)[C@@H]6OC(c7ccc(F)cc7)OC[C@@]6(C)C5CC[C@]43C)C2C1` (some centres undefined), with 33.6% (inactive).
Turning to `O=C(NN1C(=O)/C(=C/C=C/c2ccc([N+](=O)[O-])o2)SC1=S)c1cccc(O)c1`, the growth was -100% (active).
On to `Cc1ccc(C(=O)NN2C(=O)/C(=C/C=C/c3ccc([N+](=O)[O-])o3)SC2=S)cc1`, for which the growth was -100% (active).
Consider `N/C(=N\c1nc2ccccc2s1)NC(=O)Nc1c(Cl)cccc1Cl`, for which the growth was 32% (inactive).
In the case of `O=C(CN1C(=O)/C(=C/c2ccccc2Cl)SC1=S)N1CCOCC1`, the growth is 90.9% (inactive).
On to `CN(C)c1nc(NCCNS(=O)(=O)c2ccc(C3=Nc4c(N)nc(N)nc4NC(c4ccc(C(F)(F)F)cc4)C3)cc2)nc(Nc2ccc(F)cc2)n1` (centres undefined), for which the growth is 63.1% (inactive).
In the case of `O=C(CSc1nc2ccccc2c(=O)[nH]1)NCCN1CCCCC1`, the growth was 82.4% (inactive).
For the compound `N/C(=N\c1nc2ccccc2s1)NC(=O)Nc1ccc(Cl)cc1Cl`, the growth was -87.7% (active).
Take `Cc1ccc(-c2nc(C#N)c(S(=O)(=O)N3CCN(S(=O)(=O)c4ccccc4)CC3)o2)cc1`: the growth was 47% (inactive).
With `COc1ccc(/C=C/c2nc3ccccc3n3c(-c4ccc(Cl)cc4)nnc23)cc1`, the growth is 72.2% (inactive).
Then `CN(C)c1nc(NCCNS(=O)(=O)c2ccc(C3=Nc4c(N)nc(N)nc4NC(c4ccccc4)C3)cc2)nc(Nc2ccc(F)cc2)n1` (centres undefined), with 61.2% (inactive); and `CC1(C)CC[C@]2(C(=O)O)CC[C@]3(C)C(=CCC4[C@@]5(C)C[C@@H](O)[C@@H]6OC(c7ccccc7F)OC[C@@]6(C)C5CC[C@]43C)C2C1` (some centres undefined), with 9.12% (active).
In the case of `COC(=O)C[C@](O)(CCCC(C)(C)O)C(=O)O[C@H]1C(OC)=C[C@@]23CCCN2CCc2cc4c(cc2[C@@H]13)OCO4`, the growth was 3.41% (active).
For the compound `Cn1cc(-c2cc(N)n3nc(-c4cn(C)c5ccccc45)cc3n2)c2cc(Cl)ccc21`, the growth was -82.5% (active).
Consider `CC1(C)CC[C@]2(C(=O)O)CC[C@]3(C)C(=CCC4[C@@]5(C)C[C@@H](O)[C@@H]6OC(c7ccco7)OC[C@@]6(C)C5CC[C@]43C)C2C1` (some centres undefined), for which the growth is 33.1% (inactive).
Turning to `COc1ccc(Cc2nn(CC(=O)N/N=C/c3ccc(F)cc3)c(=O)c3c(C)noc23)cc1`, the growth is 10.2% (inactive).
For `Cc1cccc(-c2nc(Nc3cccc(S(N)(=O)=O)c3)c3ccccc3n2)c1`, the growth was 46.9% (inactive).
Consider `COc1ccc2[nH]cc(-c3nnc(N)nc3-c3cn(C)c4ncc(Br)cc34)c2c1`, for which the growth was 43.9% (inactive).
Then `N/C(=N\c1nc2ccccc2s1)NC(=O)Nc1ccccc1Br`, with -17.4% (active).
